mHTT CaM bind: disrupts binding of mutant huntingtin to calmodulin | P42858 | AlphaScreen His-mHTT/GST-CaM binding, luminescence | inhibition, % at 15 µM | hit rate 3.6% among 190,000 | AID 1671202
Target sequence (P42858 whole entry, looked up, change not shown): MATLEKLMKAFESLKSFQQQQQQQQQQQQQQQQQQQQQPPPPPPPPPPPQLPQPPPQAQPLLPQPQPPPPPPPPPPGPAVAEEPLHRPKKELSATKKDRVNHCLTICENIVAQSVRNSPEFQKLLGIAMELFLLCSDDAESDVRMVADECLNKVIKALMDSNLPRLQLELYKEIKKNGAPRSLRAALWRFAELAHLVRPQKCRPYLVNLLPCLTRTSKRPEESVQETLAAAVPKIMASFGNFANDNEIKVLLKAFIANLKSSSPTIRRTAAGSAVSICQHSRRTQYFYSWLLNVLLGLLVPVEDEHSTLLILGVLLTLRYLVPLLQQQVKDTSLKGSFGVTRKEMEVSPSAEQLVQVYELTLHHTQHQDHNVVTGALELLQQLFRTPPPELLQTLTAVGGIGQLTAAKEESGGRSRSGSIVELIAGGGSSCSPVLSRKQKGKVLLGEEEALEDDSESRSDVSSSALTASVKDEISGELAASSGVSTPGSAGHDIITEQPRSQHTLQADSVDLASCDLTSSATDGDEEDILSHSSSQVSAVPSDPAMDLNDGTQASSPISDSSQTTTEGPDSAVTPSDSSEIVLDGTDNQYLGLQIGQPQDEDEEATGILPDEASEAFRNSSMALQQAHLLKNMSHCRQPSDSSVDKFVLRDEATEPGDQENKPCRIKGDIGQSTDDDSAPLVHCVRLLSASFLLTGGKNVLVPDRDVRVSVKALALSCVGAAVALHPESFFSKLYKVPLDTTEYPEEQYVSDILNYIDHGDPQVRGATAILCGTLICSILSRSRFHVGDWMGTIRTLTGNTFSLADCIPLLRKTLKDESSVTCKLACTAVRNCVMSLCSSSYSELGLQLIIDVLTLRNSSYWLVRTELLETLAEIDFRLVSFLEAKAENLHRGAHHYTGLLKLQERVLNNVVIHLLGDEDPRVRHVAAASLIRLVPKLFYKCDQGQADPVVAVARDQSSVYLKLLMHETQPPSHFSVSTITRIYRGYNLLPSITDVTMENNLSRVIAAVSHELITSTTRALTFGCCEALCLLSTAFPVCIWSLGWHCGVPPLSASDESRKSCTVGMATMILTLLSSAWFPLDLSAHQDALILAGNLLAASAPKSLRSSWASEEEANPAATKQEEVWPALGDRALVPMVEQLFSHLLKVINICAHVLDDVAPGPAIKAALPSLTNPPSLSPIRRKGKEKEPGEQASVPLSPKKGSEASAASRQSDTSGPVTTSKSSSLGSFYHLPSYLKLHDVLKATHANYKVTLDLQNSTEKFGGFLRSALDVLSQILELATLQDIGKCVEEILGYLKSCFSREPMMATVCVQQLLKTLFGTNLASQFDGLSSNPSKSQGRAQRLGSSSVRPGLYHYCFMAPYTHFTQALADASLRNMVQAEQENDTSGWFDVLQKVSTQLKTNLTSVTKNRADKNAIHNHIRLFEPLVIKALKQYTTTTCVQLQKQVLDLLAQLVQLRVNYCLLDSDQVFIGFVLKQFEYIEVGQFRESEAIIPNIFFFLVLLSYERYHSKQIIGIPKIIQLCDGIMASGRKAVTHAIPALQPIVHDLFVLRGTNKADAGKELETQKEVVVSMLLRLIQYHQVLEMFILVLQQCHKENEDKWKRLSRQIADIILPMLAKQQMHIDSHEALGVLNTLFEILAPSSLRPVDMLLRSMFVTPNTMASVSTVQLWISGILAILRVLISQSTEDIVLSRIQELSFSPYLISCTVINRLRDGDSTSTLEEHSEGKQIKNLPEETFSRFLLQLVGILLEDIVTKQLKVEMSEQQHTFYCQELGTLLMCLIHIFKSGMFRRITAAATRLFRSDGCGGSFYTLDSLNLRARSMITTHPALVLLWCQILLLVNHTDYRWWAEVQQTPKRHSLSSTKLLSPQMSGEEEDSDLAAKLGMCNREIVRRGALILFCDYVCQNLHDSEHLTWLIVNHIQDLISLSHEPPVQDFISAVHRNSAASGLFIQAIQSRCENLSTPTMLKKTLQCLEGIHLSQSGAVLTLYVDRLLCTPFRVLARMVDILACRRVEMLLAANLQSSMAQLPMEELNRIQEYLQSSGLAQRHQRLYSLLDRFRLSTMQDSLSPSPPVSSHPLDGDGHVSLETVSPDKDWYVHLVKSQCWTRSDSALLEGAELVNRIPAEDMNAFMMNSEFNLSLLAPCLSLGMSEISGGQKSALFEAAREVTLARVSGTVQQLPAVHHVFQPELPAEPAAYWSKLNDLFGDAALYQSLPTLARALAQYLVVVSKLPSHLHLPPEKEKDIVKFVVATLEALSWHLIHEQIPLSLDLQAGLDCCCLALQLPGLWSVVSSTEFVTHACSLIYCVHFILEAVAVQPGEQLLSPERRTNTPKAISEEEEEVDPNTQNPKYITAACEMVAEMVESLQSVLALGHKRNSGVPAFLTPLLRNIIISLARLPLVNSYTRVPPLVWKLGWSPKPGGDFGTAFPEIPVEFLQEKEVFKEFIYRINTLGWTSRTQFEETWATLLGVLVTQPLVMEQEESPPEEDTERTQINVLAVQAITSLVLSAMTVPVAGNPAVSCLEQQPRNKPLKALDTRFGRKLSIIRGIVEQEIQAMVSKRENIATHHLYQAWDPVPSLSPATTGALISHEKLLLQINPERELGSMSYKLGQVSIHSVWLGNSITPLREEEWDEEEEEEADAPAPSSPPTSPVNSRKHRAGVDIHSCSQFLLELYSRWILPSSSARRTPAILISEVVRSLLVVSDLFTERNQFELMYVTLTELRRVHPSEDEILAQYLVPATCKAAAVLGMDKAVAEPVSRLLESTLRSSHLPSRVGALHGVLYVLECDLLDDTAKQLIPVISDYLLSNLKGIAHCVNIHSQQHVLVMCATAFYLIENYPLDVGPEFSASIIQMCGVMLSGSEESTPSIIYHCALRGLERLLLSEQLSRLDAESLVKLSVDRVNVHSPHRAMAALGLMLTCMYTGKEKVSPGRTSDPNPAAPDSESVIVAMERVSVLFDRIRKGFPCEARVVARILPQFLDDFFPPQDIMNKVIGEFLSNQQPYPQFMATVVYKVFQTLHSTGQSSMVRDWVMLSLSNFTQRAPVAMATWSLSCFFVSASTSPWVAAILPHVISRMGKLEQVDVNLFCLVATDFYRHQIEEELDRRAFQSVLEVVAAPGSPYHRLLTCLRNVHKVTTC
Pf apPOL inh: Pf-apPOL DNA polymerase inhibition; Recombinant Pf-apPOL, molecular beacon fluorescence, 1.5 h; inhibition, % at 10 µM; hit rate 0.25% among 210,000; AID 1794808
Each line names hits and unclear results; the compound was inactive in the other large screens; ! = not confirmed by another sample. Hits are enriched below; roughly 3.6% of the tested compounds scored in any of these assays. Cut-off read from the data, not from the text of the source: active = inhibition above about 50%; inactive = the rest.

CC[C@@H]1CC=C[C@H]2[C@H]1C(=O)N(Cc1ccccc1)[C@H]2c1ccoc1	mHTT CaM bind 85
O=C1NC(=Nc2ccccc2)S/C1=C/c1cc(Br)ccc1O	mHTT CaM bind 55
Cc1nc(C)c(-c2nnc(NC(=O)CCS(=O)(=O)c3ccccc3)o2)s1	none
Cc1cc(N)c(-n2c(C)c3c(C)nnc(C)c3c2C)cc1C	mHTT CaM bind 87.7
CCCn1ccc2sc(C)c(C(=O)NC3CCCCC3)c2c1=O	none
Cc1ccc(Oc2nccnc2N2CCC(C(=O)Nc3ccc(F)cc3)CC2)cc1	none
COc1ccccc1OCCNC(=O)C1CCN(c2nccnc2Oc2ccccc2)CC1	none
O=C(c1ccc(C(F)(F)F)cc1)N1CCC(c2noc(-c3ccccc3)n2)CC1	none
CC(C)NC(=O)N1CCC2(CC1)Nc1cc(F)ccc1-n1cccc12	none
COc1ccccc1CC(=O)N1CCN(c2ccc(-c3ccccn3)nn2)CC1	mHTT CaM bind 100
Cn1ccc2c(N3CCCCCC3)cc3c(c21)C1CCC3C1 (centres undefined)	mHTT CaM bind 63
CCc1ccc(NC(=O)C2CCCCC2)cc1	none
Cc1ccc(-n2nc3c(c2NC(=O)c2ccco2)CSC3)cc1	none
CS(=O)(=O)N1CCc2ccccc21	none (no result: Pf apPOL inh)
COC(=O)c1cccc(NC(=O)C2CC(=O)N(c3ccc4c(c3)CCN4C(C)=O)C2)c1 (centres undefined)	none
CC1=NOC(=O)/C1=C/c1ccc(-c2ccc(Cl)cc2)o1	mHTT CaM bind 64.0
COc1ccc(OC)c(C2=NOC(C(=O)N3CCN(c4ccccc4OC)CC3)C2)c1 (centres undefined)	none
N#CCC(=O)NN=C1CCCCC1	none (no result: Pf apPOL inh)
Cc1cccc(CNC(=O)c2nn(C)c3c2CN(C(=O)c2ccccc2F)CC3)c1	none
Cc1cc(C)nc(SC(NC(=O)c2ccccc2)C(=O)c2ccccc2)n1 (centres undefined)	mHTT CaM bind 94
CCCN1C/C(=C\c2ccc3c(c2)OCO3)C(=O)/C(=C/c2ccc3c(c2)OCO3)C1	mHTT CaM bind 63
COc1ccccc1C(=O)N1CCN(c2cc(-c3cccnc3)[nH]n2)CC1	none
CCn1c(=O)c(-c2nc(-c3ccc(C)cc3)no2)c(O)c2ccccc21	none
CC(C)[C@@H](COc1ccccc1)N1CCN(Cc2ccccc2)CCC1=O	none
Cc1cc2c(cc1C)NC(CC(=O)Nc1ccc(N3CCOCC3)cc1)C(=O)N2 (centres undefined)	mHTT CaM bind 57!
CC1CCN(Cc2nc(C(=O)NC3CCCCC3)co2)CC1	none
O=C(Nc1nnc(-c2ccsc2)o1)c1ccccc1F	none
O=C(c1cccnc1)N1CCCC2(C1)Nc1ccccc1NC2=NCc1ccccc1 (centres undefined)	none
CC(C)(C)c1csc(CN2CCN(CC(=O)NC3CCCCC3)CC2)n1	mHTT CaM bind 100
O=C(Nc1ccccc1)c1cnc(-c2ccc(F)cc2)nc1-c1ccncc1	none
OCC(CO)(CO)NCC(O)Cn1c2ccc(Cl)cc2c2cc(Cl)ccc21 (centres undefined)	mHTT CaM bind 67.9
CCN(Cc1ccccc1)C(=O)c1noc2c1CCCC2	none
CC(=O)[C@]1(O)Cc2c(O)c3c(c(O)c2[C@@H](O[C@H]2C[C@H](N)[C@H](O)[C@H](C)O2)C1)C(=O)c1ccccc1C3=O	Pf apPOL inh 50 (no result: mHTT CaM bind)
CCN1c2ccccc2NC2N=C(OC)C(c3ccccc3)C21 (centres undefined)	none
COc1ccc(C(=O)N2CCN=C2N2CCN(c3cccc(Cl)c3)CC2)cc1	mHTT CaM bind 85.0
Cc1ccccc1-n1[nH]c(C)c(C=Nc2cc([N+](=O)[O-])cc([N+](=O)[O-])c2O)c1=O	mHTT CaM bind 53
COc1cc(CNc2ccc(F)c(Cl)c2)cc([N+](=O)[O-])c1O	none
NNC(=O)CCc1ccccc1O	none
CCC(=O)N1c2ccccc2NC2=C(C(=O)CC(C)(C)C2)C1c1cc(OC)c(OC)c(OC)c1 (centres undefined)	none
OCCN(Cc1ccccc1)CC(O)COc1cccc2ccccc12 (centres undefined)	none
CCCCNC(=O)c1c(Cl)nc(Cl)c(Cl)c1C	none
O=C(Cc1nc(-c2ccncc2)n[nH]1)NCCCN1CCOCC1	none
O=C(Nc1nnc(-c2ccco2)s1)c1ccccc1Br	none
COc1ccc(OC)c(C=C2Oc3c(ccc4c3CN(CCN3CCOCC3)CO4)C2=O)c1	mHTT CaM bind 54
CCC(Sc1nc2n[nH]c(C)c2c(=N)n1-c1cccc(Cl)c1)C(=O)NCCOC (centres undefined)	mHTT CaM bind 61
CC(=O)N(C1=C(N2CCOCC2)C(=O)c2ccccc2C1=O)c1ccc(C(=O)O)cc1	none
COc1ccc([C@@H]2C[C@@H](c3ccccc3)Oc3cc(C)cc(C)c32)cc1	none
CC(C)(C)c1ccc(O)c(C(C)(C)C)c1O	mHTT CaM bind 98.4
O=C1C(c2ccccc2)=C(c2ccccc2)c2ccccc21	none
CCC1=NN(C(=O)c2ccc(Br)cc2)C(O)(c2ccccc2)C1 (centres undefined)	none
Cn1c(C(=O)NCc2cccc(Cl)c2)cc2ccncc21	none
Cc1cccc(C)c1NC(=O)CN1CCCCC1	none

Bioassay records deposited in PubChem by University of Kansas High Throughput Screening Laboratory.
